The nature of test [1]: anti-His antibody binders, primary screen, artefact control for SMM control protein annotation, biochemical, small-molecule microarray, 635 nm fluorescence (AID 1128).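 Further: score merges feature fluorescence with signal-to-noise for each printed compound spot.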 The following applies: anti-His Alexa647 antibody binding, higher = more signal.
In test [2] the test system is Human papillomavirus type 1a E7 protein (residues 1-88). The experiment in a line: HPV1a E7 small-molecule binders, primary screen, biochemical, small-molecule microarray, residues 1-88, 635 nm (AID 1129). The following applies: small-molecule microarray binding, fluorescence 635 nm; higher = more signal.
Test [3] has as its target Focal adhesion kinase 1 (Homo sapiens) (UniProt Q05397). The experiment in a line: small-molecule microarray binders of FAK, primary screen, biochemical, 635/667 nm fluorescence, BSA, DTT (AID 1130).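 Further: composite of spot emission at 667 nm and signal to noise over triplicate slides.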 The settings on record: PTK2 binding, 635 nm fluorescence, higher = more signal.
The test system of test [4] is Fibrinogen (Alexa647-labelled). Nature of the test: fibrinogen binders on compound microarrays, profiling panel, artefact control for SMM control-protein annotation, biochemical, small-molecule microarray, 635/667 nm fluorescence (AID 1131).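 Further: z-score merges 667 nm fluorescence with per-spot signal-to-noise over triplicate slides.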 The following applies: fibrinogen-A647 binding fluorescence, higher = more signal.
Test [5] deals with Follistatin (Homo sapiens) (UniProt P19883). Nature of the test: follistatin binders on small-molecule microarrays, primary screen, biochemical, small-molecule microarray, 635/667 nm fluorescence (AID 1132). The following applies: FST binding, 635 nm fluorescence, higher = more signal.
Chain of Follistatin (Homo sapiens) (P19883 whole entry, looked up): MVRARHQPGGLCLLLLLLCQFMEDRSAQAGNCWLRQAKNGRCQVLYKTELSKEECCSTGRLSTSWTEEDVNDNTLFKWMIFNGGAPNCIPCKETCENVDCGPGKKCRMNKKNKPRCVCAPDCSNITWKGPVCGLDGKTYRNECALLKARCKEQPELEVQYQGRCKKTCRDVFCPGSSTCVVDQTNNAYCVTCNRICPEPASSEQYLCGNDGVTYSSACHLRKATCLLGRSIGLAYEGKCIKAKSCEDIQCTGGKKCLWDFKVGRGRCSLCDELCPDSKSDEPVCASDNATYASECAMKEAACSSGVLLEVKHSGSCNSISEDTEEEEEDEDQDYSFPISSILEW
Test [6] addresses Fibroblast growth factor 2 (Homo sapiens) (UniProt P09038). Nature of the test: FGF2 binders on small-molecule microarrays, primary screen, biochemical, small-molecule microarray, 635/667 nm fluorescence (AID 1133). The following applies: small-molecule microarray binding, FGF2, fluorescence 635/667; higher = more signal.
The nature of test [7]: mitochondrial membrane potential change in A549 cells, profiling panel, cell-based, JC-1 fluorescence, basal, 24 h, 100 nL (AID 1138).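 Further: A549 lung adenocarcinoma cells under basal conditions with no added stimulus; test concentration not given here.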 The following applies: higher = more signal.
A further test deals with Lefty1. The experiment in a line: Lefty1 binders on small-molecule microarrays, primary screen, biochemical, small-molecule microarray, 635/667 nm fluorescence (AID 1139). The settings on record: small-molecule microarray binding, fluorescence 635/667; higher = more signal.
Test [8] relates to wheat germ agglutinin (Triticum aestivum), Alexa647-labelled. Nature of the test: wheat germ agglutinin binders on compound microarrays, profiling panel, artefact control for SMM control-protein annotation, biochemical, small-molecule microarray, 635/667 nm fluorescence (AID 1140).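 Further: score merges 667 nm feature emission with signal to noise over triplicate slides.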 The following applies: WGA-A647 binding, 635 nm fluorescence, higher = more signal.
For test [9], the target named is Luciferin 4-monooxygenase (Photinus pyralis) (UniProt P08659). Nature of the test: firefly luciferase enzyme inhibitors, primary screen, biochemical, luminescence, purified enzyme, 2006 set (AID 1141).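 Further: cell-free assay with purified firefly luciferase at 100 ng per well in PBS; test concentration not given here.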 The settings on record: SteadyGlo luminescence, 30 min, higher = more signal, called active from +8 up or from −8 down.
Chain of Luciferin 4-monooxygenase (Photinus pyralis) (P08659 whole entry, looked up): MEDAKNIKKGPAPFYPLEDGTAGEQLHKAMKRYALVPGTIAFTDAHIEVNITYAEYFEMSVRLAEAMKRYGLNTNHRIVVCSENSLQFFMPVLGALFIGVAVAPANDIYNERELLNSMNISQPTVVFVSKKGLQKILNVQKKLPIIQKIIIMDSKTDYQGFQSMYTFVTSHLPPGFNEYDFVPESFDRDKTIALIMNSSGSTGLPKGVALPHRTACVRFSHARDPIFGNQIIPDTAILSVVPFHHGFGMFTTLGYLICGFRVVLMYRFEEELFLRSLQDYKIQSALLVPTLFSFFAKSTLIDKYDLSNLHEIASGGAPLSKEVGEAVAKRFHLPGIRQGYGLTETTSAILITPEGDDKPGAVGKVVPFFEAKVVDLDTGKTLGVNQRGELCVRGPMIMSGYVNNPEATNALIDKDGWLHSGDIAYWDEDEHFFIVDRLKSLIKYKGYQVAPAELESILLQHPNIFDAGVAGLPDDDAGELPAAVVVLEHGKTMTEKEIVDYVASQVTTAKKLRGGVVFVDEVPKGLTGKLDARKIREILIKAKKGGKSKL
Test [10] concerns Wnt5a (protein binding on small-molecule microarray). The experiment in a line: Wnt5a binders on small-molecule microarray, primary screen, biophysical, 635/667 nm fluorescence (AID 1142).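 Further: fluorescence read at 667 nm with signal to noise per printed feature.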 The settings on record: 635 nm fluorescence, higher = more signal.
Test [11] is described as follows: cell viability in Huh7 cells, primary screen, cytotoxicity control for HCV replication inhibitor project, CellTiter-Glo luminescence, basal, 48 h (AID 1143).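 Further: Huh7 hepatoma cells carrying a hepatitis C replication reporter with no stimulus; test concentration not given here.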 The following applies: Huh7 HCV replicon, higher = more signal, called active from +8 up or from −8 down. In general terms: ATP-based viability assays read luminescence as a measure of living cells.
A short description of test [12]: P. aeruginosa biofilm formation inhibitors, primary screen, PAO1 strain, BacTiter-Glo luminescence, LB-PBS (AID 1144). The following applies: 12 h, higher = more signal.
A short description of test [13]: CREB reporter modulators without forskolin, primary screen, cell-based, PC12, CRE-LacZ reporter, unstimulated (AID 1145). The following applies: no forskolin, luminescence, 4.5 h, higher = more signal, called active from +8 up or from −8 down.
The nature of test [14]: CREB reporter modulators under forskolin, primary screen, cell-based, PC12, CRE-LacZ reporter, forskolin-stimulated (AID 1146).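 Further: PC12 cells with 6xCRE LacZ reporter stimulated by forskolin 10 µM; beta-galactosidase reporter signal reflecting CREB driven transcription.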 The settings on record: luminescence, 4.5 h, higher = more signal, called active from +8 up or from −8 down.
In test [15] the target is Streptavidin (Streptomyces avidinii) (UniProt P22629). The experiment in a line: streptavidin binders on small-molecule microarray, primary screen, artefact control for SMM compound annotation, biophysical, 635/667 nm fluorescence (AID 1147).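 Further: signal reflects streptavidin binding to arrayed compounds as a control protein.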 The settings on record: streptavidin binding, higher = more signal.
Chain of Streptavidin (Streptomyces avidinii) (P22629 whole entry, looked up): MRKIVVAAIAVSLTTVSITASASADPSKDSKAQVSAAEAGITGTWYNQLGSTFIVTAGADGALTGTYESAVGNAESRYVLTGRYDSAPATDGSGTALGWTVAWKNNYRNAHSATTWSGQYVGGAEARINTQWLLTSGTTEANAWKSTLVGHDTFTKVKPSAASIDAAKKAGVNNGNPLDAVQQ
Test [16] is described as follows: small-molecule binders of probe aInhba, primary screen, biochemical, small-molecule microarray, 635/667 nm fluorescence (AID 1148).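 Further: score merges 667nm spot fluorescence with signal-to-noise for antibody binding to printed compounds.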 The settings on record: higher = more signal.
The target of test [17] is Torsin-1A (Homo sapiens) (UniProt O14656). Nature of the test: torsin A binders from cell lysate, primary screen, small-molecule microarray, wild-type, 635/667 nm (AID 1149). The settings on record: COS7 hTOR1A-WT lysate, 635 nm fluorescence, higher = more signal.
Chain of Torsin-1A (Homo sapiens) (O14656 whole entry, looked up): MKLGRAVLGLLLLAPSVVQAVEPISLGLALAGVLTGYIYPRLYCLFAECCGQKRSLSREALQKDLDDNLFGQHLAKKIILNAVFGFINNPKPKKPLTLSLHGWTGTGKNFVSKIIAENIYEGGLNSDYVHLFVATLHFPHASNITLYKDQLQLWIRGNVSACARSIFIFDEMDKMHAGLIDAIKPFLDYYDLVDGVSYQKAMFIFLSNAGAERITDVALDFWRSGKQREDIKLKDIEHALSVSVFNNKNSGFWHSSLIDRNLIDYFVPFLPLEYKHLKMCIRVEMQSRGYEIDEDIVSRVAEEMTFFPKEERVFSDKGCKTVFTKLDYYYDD
Test [18] has the same target. The experiment in a line: small-molecule binders of mutant TOR1A in lysate, primary screen, cell lysate, small-molecule microarray, COS7 lysate, 635/667 nm fluorescence (AID 1150).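 Further: score pools 667 nm emission and signal to noise measuring lysate protein binding.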 The following applies: COS7 hTOR1A mutant lysate, 635 nm fluorescence, higher = more signal.
For test [19], the system named is Sonic hedgehog protein (Shh). The experiment in a line: small-molecule binders of Shh protein, primary screen, biochemical, small-molecule microarray, 635/667 nm fluorescence (AID 1151).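 Further: Shh protein binding to compounds spotted on small-molecule microarray slides; score combines spot fluorescence intensity with signal-to-noise across triplicate slides.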 The following applies: small-molecule microarray binding, 635 nm fluorescence; higher = more signal.

Molecules are shown by their SMILES. Calls of active or inactive are those of the source. Unless noted, how the calls were made is not given here.

Chain of Fibroblast growth factor 2 (Homo sapiens) (P09038 whole entry, looked up): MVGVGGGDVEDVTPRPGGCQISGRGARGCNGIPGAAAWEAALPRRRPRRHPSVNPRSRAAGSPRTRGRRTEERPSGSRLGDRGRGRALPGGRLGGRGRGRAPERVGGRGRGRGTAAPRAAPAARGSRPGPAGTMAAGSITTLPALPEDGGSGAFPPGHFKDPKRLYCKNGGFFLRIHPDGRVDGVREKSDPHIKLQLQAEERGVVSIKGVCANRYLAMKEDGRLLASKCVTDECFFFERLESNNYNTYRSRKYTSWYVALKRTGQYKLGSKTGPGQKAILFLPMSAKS
Chain of Focal adhesion kinase 1 (Homo sapiens) (Q05397 whole entry, looked up): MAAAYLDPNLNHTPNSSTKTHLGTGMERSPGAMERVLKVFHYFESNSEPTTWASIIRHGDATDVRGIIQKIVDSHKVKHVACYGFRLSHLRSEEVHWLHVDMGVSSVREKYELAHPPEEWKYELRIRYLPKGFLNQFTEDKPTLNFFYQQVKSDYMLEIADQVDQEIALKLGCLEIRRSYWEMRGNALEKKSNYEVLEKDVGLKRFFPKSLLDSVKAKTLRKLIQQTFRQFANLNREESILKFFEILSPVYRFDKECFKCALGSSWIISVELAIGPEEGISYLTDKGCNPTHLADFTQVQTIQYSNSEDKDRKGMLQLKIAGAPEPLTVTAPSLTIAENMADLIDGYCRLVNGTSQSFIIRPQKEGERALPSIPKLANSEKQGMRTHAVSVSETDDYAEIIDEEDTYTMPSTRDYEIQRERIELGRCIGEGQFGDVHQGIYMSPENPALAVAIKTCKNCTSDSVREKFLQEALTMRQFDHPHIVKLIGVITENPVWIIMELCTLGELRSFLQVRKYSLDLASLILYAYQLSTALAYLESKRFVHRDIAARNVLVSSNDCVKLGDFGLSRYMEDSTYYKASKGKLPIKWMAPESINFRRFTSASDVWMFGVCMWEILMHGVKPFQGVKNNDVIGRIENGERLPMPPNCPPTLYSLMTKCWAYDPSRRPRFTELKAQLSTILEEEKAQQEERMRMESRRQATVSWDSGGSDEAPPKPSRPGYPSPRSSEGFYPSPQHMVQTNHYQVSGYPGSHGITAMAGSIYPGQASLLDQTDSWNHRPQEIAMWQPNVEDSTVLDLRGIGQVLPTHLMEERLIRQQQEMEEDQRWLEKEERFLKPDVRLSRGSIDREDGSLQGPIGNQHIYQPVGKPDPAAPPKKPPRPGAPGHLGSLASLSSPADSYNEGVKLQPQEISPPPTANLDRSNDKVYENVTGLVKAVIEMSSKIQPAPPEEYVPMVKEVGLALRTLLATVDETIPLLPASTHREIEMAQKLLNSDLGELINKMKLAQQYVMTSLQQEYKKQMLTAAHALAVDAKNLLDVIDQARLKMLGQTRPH

As to `CCOC(=O)C[C@H]1[C@H](OC(=O)Cc2ccc3c(c2)OCO3)[C@@H](NC(=O)c2ccc3ccccc3c2)c2cc(OCCCO)ccc2N1C(=O)c1ccccc1`, the composite z-score worked out at 0.638 in [1]; 0.878 in test [2]; 0.675 in test [3]; 0.823 in test [4]; 0.375 in test [5]; 0.111 in [6]. In addition, the composite z-score with Lefty1 turned out to be 0.593; in test [8], 0.271; in test [10] it was 0.0819; in test [15], 0.397; in test [16], 0.0184; with Torsin-1A (Homo sapiens) [17], 0.0289. Moreover, the composite z-score with Torsin-1A (Homo sapiens) [18] was 0.458; in [19], 0.601. The z-score in test [7] is 1.84; in test [9], -1.05 (inactive); in test [11], -0.23 (inactive); in [12], -0.784 (inactive); in test [13], 4.07 (inactive); in test [14] it was 0.005 (inactive).

Regarding `O=C1O[C@H](c2ccccc2)[C@H](c2ccccc2)N2[C@H]1[C@@H](C(=O)N1CCN(c3ncccn3)CC1)[C@]1(C(=O)Nc3ccc(C#CC4=CCCCC4)cc31)[C@H]2c1ccc(O)cc1`, the composite z-score in [1] is 0.896; in test [2], 1.21; in test [3], 0.0908; in test [4] it was 0.756; in test [5], 0.792; in test [6], 0.357. In addition, the composite z-score in the test with Lefty1 is 0.497; in test [8], 0.605; in test [10] it was -0.019; in [15], 1.08; in test [16], -0.0448; in the test with Torsin-1A (Homo sapiens) [17] it was 0.268. The composite z-score in the test with Torsin-1A (Homo sapiens) [18] was 0.839; in test [19] it was 1.13. Further, the z-score was -0.48 in test [7]; -0.0055 (inactive) in [9]; -2.01 (inactive) in test [11]; -0.134 (inactive) in test [12]; 0.155 (inactive) in [13]; -0.196 (inactive) in test [14].

In the case of `O=C1c2ccccc2[C@](Cc2ccccc2I)(C(=O)NC2CC2)[C@H](c2ccc(CO)cc2)N1Cc1ccccc1`, the composite z-score in test [1] was -0.025; in test [2], 0.0081; in test [3], -0.186; in [4] it was 0.471; in [5], 0.885; in test [6] it was 1.16. Besides, the composite z-score is -0.502 in the test on Lefty1; 0.322 in test [8]; 0.384 in [10]; -0.248 in [15]; 0.0633 in [16]; 0.189 with Torsin-1A (Homo sapiens) [17]. For the same molecule, the composite z-score with Torsin-1A (Homo sapiens) [18] came out at 0.7; in [19], 0.192. Moreover, the z-score in test [7] was -0.194; in test [9], 0.873 (inactive); in test [11], -2.11 (inactive); in test [12], -1.02 (inactive); in test [13], -0.179 (inactive); in test [14], 0.0053 (inactive).

Take `O=C(NCc1ccccc1)[C@@]1(CCS(=O)(=O)c2ccccc2)N=C(c2ccc(OCCCO)cc2)O[C@H]1c1ccccc1`: the composite z-score is 1.52 in test [1]; 1.26 in test [2]; 0.54 in test [3]; 0.994 in test [4]; 1.21 in test [5]; -0.0657 in test [6]. Further, the composite z-score in the test on Lefty1 was 0.116; in [8], 1.1; in test [10], 0.794; in test [15], 1.8; in [16], 0.212; with Torsin-1A (Homo sapiens) [17], 1.35. For the same molecule, the composite z-score in the test with Torsin-1A (Homo sapiens) [18] was 1.16; in test [19], -0.756. Also, the z-score in test [7] was -0.346; in test [9], 0.548 (inactive); in test [11] it was -2.09 (inactive); in test [12] it was -0.847 (inactive); in test [13], -0.435 (inactive); in test [14] it was -0.516 (inactive).

On to `COC(=O)c1c(CC[C@@H](CO)NC(=O)N2CCC[C@H]2Cn2cc(-c3ccccn3)nn2)oc(C(C)=O)c1C(=O)OC`, for which the composite z-score is 0.0014 in test [1]; 0.282 in [2]; 0.16 in test [3]; -0.975 in test [4]; -0.0633 in test [5]; 0.123 in test [6]. Also, the composite z-score in the test with Lefty1 is 0.427; in [8], 0.0776; in test [10], -0.249; in test [15], -0.281; in test [16], -0.0178; with Torsin-1A (Homo sapiens) [17] it was 0.0323. Besides, the results for the composite z-score (in the test with Torsin-1A (Homo sapiens) [18]; in test [19]) were 1.2 and 0.515, respectively. In addition, the z-score in test [7] is -0.53; in [9] it was 0.793 (inactive); in [11] it was -1.44 (inactive); in test [12], -0.95 (inactive); in [13], 0.395 (inactive); in [14], -0.0037 (inactive).
